Experimental data from the supplement of paper PMC3724861.
This excerpt belongs to a sample that is enriched for hits. No count for the full screen is at hand. Values without a mark were called inactive.

What follows are sequences tested on T1, Caupolican (Caup) homeodomain DNA-binding domain (assay: PBM E-score (8-mer, recovered from the published 9-mer minima) (E-score (dimensionless, -0.5 to 0.5)); Drosophila protein; higher = stronger relative binding preference, active = 0.31 or more).
T1 sequence: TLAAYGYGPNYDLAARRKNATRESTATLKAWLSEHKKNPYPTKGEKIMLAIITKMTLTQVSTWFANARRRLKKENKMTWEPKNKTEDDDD
Experimental: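 Protein binding microarray (PBM): in vitro transcribed/translated Caupolican (Caup) homeodomain DNA-binding domain (residues 214-303) applied at 100 nM to a universal 8-mer PBM array (Agilent AMADID 015681). The 8-mer enrichment score (E-score, range -0.5 to 0.5) was computed, and each 9-mer score is the minimum E-score of its two constituent 8-mers. The E-score is the same for a 9-mer and its reverse complement; 0.31 is the stated binding threshold.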

| Sequence | PBM E-score |
| --- | --- |
| GATTAACA | 0.292 |
| CTAAATAA | 0.181 |
| ACCTTAAA | -0.0366 |
| CAAGTAGG | -0.00819 |
| AACATTGT | ≥ 0.347 (active) |
| ATAACTTG | 0.197 |
| GCACGTCC | -0.0893 |
| ACTTGAAC | 0.132 |
| CCGCGGCA | -0.192 |
| CCAGTACC | -0.0496 |
| ACTTGCAT | 0.137 |
| CATCTCAG | -0.0232 |
| AAATTACG | 0.0367 |
| AGCATGAA | 0.102 |
| ACAAACAG | 0.258 |
| AGAACAAC | 0.229 |
| AGGTTACG | -0.0221 |
| AGTACAAT | 0.292 |
| GACGCGTC | -0.0916 |
| AGATACAT | 0.368 (active) |
| GTACAATA | 0.306 |
| ACATGTCG | 0.416 (active) |
| CCTCCACA | -0.164 |
| GTAAGAGA | 0.016 |
| CGCGGGTC | -0.163 |
| CACGGTCC | -0.0957 |

| Sequence | PBM E-score |
| --- | --- |
| ACAGCGAG | -0.0026 |
| ACAAGGTC | 0.298 |
| AACACGTG | ≥ 0.351 (active) |
| ATGCTGAC | 0.119 |
| AGAACAAA | 0.191 |
| GACTTACC | -0.0473 |
| GAAAGGTA | 0.0535 |
| TTATCAAA | 0.109 |
| GCGTACGC | -0.112 |
| AGTTGTCC | 0.235 |
| GTTGTAGA | 0.291 |
| AAGCATGT | 0.356 (active) |
| AACACTAC | 0.222 |
| CCTTTGTA | 0.138 |
| AAGCCTAC | -0.0275 |
| ATCGTGTC | 0.336 (active) |
| GATGCATA | 0.0414 |
| AGCACACA | 0.0184 |
| AATGTCAC | 0.303 |
| CGTGTTTA | 0.319 (active) |
| TAATTACA | 0.335 (active) |
| CCAATGTC | 0.0611 |
| CTTGTTGA | 0.26 |
| CGATGTAA | 0.276 |
| GAACTACC | 0.0628 |
| TAGCAAGA | 0.142 |

| Sequence | PBM E-score |
| --- | --- |
| ATATGACA | 0.336 (active) |
| GCTCCACC | -0.174 |
| CAAGGACG | -0.0604 |
| GATAAGGA | 0.0879 |
| GCTGTGGA | -0.0809 |
| CCCATGTC | 0.309 |
| CTACATCA | 0.253 |
| AATGTCAA | 0.235 |
| GACAAGCA | 0.321 (active) |
| CGAACCAC | -0.0921 |
| ATCGCACC | -0.0473 |
| ACGACATA | 0.299 |
| GCATACAC | 0.208 |
| AGGCCCTG | -0.09 |
| CTACAAAA | 0.123 |
| ACGACAAA | 0.194 |
| AGTTGGCC | -0.159 |
| AAGAGAAG | -0.0176 |
| CTCTGTTA | 0.107 |
| TTGTTAAA | 0.23 |
| ACAGATAT | 0.159 |
| GGTCCGAC | -0.0703 |
| TTTACAAA | 0.245 |
| GAGCACAC | 0.00424 |
| ACATGTCC | 0.438 (active) |
| GCTTGTTA | 0.315 (active) |

| Sequence | PBM E-score |
| --- | --- |
| AGTTAAGC | 0.0239 |
| CTCATAAG | 0.0492 |
| ACCGGTTA | -0.00609 |
| CTCGTGTA | 0.27 |
| CAGTTCAA | -0.0476 |
| CCCAGCAG | -0.201 |
| AATGACAC | 0.277 |
| CAACATAC | 0.302 |
| CGATGTCA | 0.311 (active) |
| AGAGTCCC | -0.228 |
| ATATTCGC | 0.0752 |
| CGGGAACA | 0.176 |
| ACGCGACT | 0.0019 |
| CTGTTGTA | 0.273 |
| TAACAAAA | 0.119 |
| GAACATAC | 0.331 (active) |
| CCATGCTA | 0.102 |
| CTTACACA | 0.201 |
| AGTTAACA | 0.265 |
| CTTGTTTA | 0.254 |
| GTGTAATA | 0.315 (active) |
| GGCTAAAC | -0.0281 |
| CGACATGC | 0.386 (active) |
| TGTAGACA | ≥ 0.313 (active) |
| AAAACACT | 0.0862 |
| GCAAGGTA | 0.0505 |

| Sequence | PBM E-score |
| --- | --- |
| CCTGTCAC | 0.144 |
| ACATGCGG | 0.195 |
| ATGTCGTC | 0.28 |
| TATGTCCA | 0.214 |
| CAACATCC | 0.238 |
| GTTACACA | 0.339 (active) |
| TGACATAA | 0.311 (active) |
| AACATGTA | ≥ 0.48 (active) |
| AACATTGA | 0.243 |
| AGATTAGC | -0.0125 |
| CAAGACTA | 0.107 |
| CGCATGGA | -0.0924 |
| ACACGACA | ≥ 0.386 (active) |
| ATTACAAC | 0.37 (active) |
| ACAGTTGC | 0.0312 |
| AGTAACAG | 0.19 |
| GTTTTTGA | 0.084 |
| ATCTCCCC | -0.153 |
| AACAAGTC | 0.278 |
| AAACACAA | 0.27 |
| CTAGCGAG | -0.138 |
| CGAATAGA | 0.0132 |
| CACTAATG | 0.0246 |
| GACCGTTA | 0.0165 |
| GGTCTCCA | -0.147 |
| GTGTAAAC | 0.293 |

| Sequence | PBM E-score |
| --- | --- |
| GGTTGTTA | 0.324 (active) |
| ATGTACCG | 0.287 |
| CCTGTTAC | 0.254 |
| AGTACAGA | 0.138 |
| ACGACAAG | ≥ 0.317 (active) |
| TCTGTACA | 0.281 |
| GTTGGATA | 0.0774 |
| GGGACAAC | 0.178 |
| AGGGCAGC | -0.267 |
| GCGTAACA | 0.221 |
| AAGCATAA | 0.0796 |
| AAGGAATT | -0.0309 |
| ATTGTAAC | 0.308 |
| AGCAACAC | 0.186 |
| TCATGTAA | 0.427 (active) |
| AAACATTA | 0.233 |
| AGCCATAA | 0.0213 |
| ACGTATTG | 0.151 |
| AGTGACAC | 0.198 |
| CCGATGCG | -0.173 |
| CCCAAGCA | -0.0938 |
| GCTCCATA | -0.111 |
| CGTTAAGC | -0.0697 |
| CTCTGTAC | 0.137 |
| TATGTTAA | 0.314 (active) |
| AACGTACC | 0.0531 |

| Sequence | PBM E-score |
| --- | --- |
| AGTTACAT | 0.319 (active) |
| TCCTGTAA | 0.2 |
| TGAGTACA | 0.265 |
| AGTACATG | 0.45 (active) |
| CACTGGAG | -0.159 |
| GGATTAGA | -0.0283 |
| CAATAGCC | 0.0422 |
| CTATACAA | 0.249 |
| ATGAACAG | 0.22 |
| ATCATGAC | 0.233 |
| CCATATCA | 0.0253 |
| AGATTTGA | 0.0967 |
| ACACGGAA | 0.291 |
| GTTACAAA | 0.285 |
| AGACAACG | 0.231 |
| GACACGTC | 0.225 |
| ACATAACT | 0.291 |
| CATTTTGA | 0.0478 |
| AAGTTCGC | -0.11 |
| AGTTTTGA | 0.0657 |
| CGTGTAAG | 0.333 (active) |
| AAAAACAT | 0.296 |
| ACTTGTAC | 0.407 (active) |
| ACACGGAG | 0.131 |
| GACAAATA | 0.218 |
| AAACGTGA | 0.0748 |

| Sequence | PBM E-score |
| --- | --- |
| ATCAAAGC | -0.0471 |
| AAACATTC | 0.209 |
| AAGCATCA | 0.0394 |
| ACTTGTCA | ≥ 0.378 (active) |
| ACAACATC | 0.356 (active) |
| GACGTGAA | -0.0186 |
| ACACGGTA | 0.327 (active) |
| CTGATGTA | 0.251 |
| CCATGGAC | -0.0492 |
| TGTAACAA | 0.405 (active) |
| ACAATTCG | 0.163 |
| AGCACATG | 0.164 |
| GCCGGGTA | -0.161 |
| ATTGGGCG | -0.135 |
| ATACACGA | 0.33 (active) |
| ACTTGACC | -0.0545 |
| CTGTCACA | 0.167 |
| CACAGTAA | 0.122 |
| GTGTCAAA | 0.294 |
| AAATATGC | 0.00511 |
| ATTATGTG | 0.197 |
| CTCACGAA | 0.0184 |
| GGTACAAC | 0.32 (active) |
| ATCATGCG | 0.0113 |
| ACACGAGG | 0.111 |
| GACAACAC | 0.352 (active) |

| Sequence | PBM E-score |
| --- | --- |
| CTATTTAA | -0.0109 |
| ACATATAT | 0.343 (active) |
| GCCATGCC | -0.149 |
| GCTGTCAA | 0.057 |
| AATTACAC | 0.299 |
| GGCAGAGA | -0.188 |
| CTACAGGA | 0.245 |
| ACGGCAGT | -0.0873 |
| AATATAGA | 0.138 |
| AACCGGCG | -0.0557 |
| ACATGACG | 0.297 |
| CTGGTACA | 0.319 (active) |
| AAATGTCG | 0.144 |
| GCTGCGGA | -0.178 |
| AACTACAA | 0.342 (active) |
| CGTGTACA | ≥ 0.441 (active) |
| ACGACATG | ≥ 0.416 (active) |
| CGTGTTAC | 0.282 |
| CCCTAGCG | -0.171 |
| AGAGATGA | -0.00602 |
| GGACACAA | 0.204 |
